Assay outcomes (PubChem BioAssay)
SNCA viab count – reduces viability of HEK-293 SNCA reporter cells; HEK-293-SNCA-luc viability, GF-AFC fluorescence, 24 h; Potency, µM (doses to about 57.1 µM), actives largely listed as cytotoxic; actives 0.12% (n = 150,000); also: nearly all actives have a fitted effect of over 30% in size
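Cytotoxicity counterscreen: after 24 h compound treatment of genome-edited SNCA-luciferase HEK-293 cells, live-cell protease substrate GF-AFC read by fluorescence after 30 min; activity scaled between DMSO (0%) and medium-only (-100%), curves Hill-fitted.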
IP6K1 inh – blocks human inositol hexakisphosphate kinase 1; Q92551; IP6K1 kinase, ADP-Glo luminescence, 2 h; active compounds read low; activity change, % (series mostly up to about 58 µM); actives 0.81% (n = 140,000); AID 1645851; in the data active = activity change below about -25%
Target sequence (Q92551 whole entry, looked up): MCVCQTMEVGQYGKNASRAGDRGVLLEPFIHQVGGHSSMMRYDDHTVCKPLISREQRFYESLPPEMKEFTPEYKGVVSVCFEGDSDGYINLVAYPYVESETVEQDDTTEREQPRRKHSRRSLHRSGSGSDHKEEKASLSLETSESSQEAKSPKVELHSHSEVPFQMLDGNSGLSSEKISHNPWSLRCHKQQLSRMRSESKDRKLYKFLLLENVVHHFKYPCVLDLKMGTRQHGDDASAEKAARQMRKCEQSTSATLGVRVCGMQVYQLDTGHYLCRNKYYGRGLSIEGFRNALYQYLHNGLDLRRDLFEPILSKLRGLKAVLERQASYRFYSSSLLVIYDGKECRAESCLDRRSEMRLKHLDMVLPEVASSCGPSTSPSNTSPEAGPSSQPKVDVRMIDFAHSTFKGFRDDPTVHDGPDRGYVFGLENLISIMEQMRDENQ
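ADP-Glo luminescence measures ADP made by human IP6K1 during a 2 h RT reaction with ATP/IP6 (mix at 1.3 mM/130 uM); top library doses 57.5 and 19.1 uM final.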
KDM5B inhibitor – KDM5B demethylase inhibition | KDM5B demethylase, FDH-coupled NADH fluorescence (FDH is formaldehyde dehydrogenase) | actives 2.6% (n = 220,000) | Potency, µM (highest dose often 57.7 µM), most hits filed as inhibitors | AID 1347165; also: nearly all actives have a fitted effect of over 70% in size
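Compound dilutions met 200 nM (final) KDM5BΔAP for 10 min at room temperature before substrate addition. The substrate mix held 12.5 µM H3K4me3 with cofactors 25 µM α-ketoglutarate and 50 µM Fe²⁺. NADH signal gain over 30 min defined activity.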
SNCA expr inhib – reduces expression of the alpha-synuclein gene; HEK-293 SNCA-luciferase knock-in, luminescence, 24 h; Potency, µM (series often up to 57.2 µM), usual class: inhibitors; actives 0.17% (n = 140,000); AID 1671194; also: nearly all actives have a fitted effect of over 45% in size
Large screens that a line does not name were inactive. Rows were chosen to be rich in hits. Some 2.9% of all compounds tested hit in one or more screens of this group. Unless noted, calls follow the shape of the dose curve; as a rule, active = well fitted curve in the direction sought with a large enough effect; inconclusive = small, poorly fitted or top-dose-only effect, or another doubt; inactive = no such curve, though single readings can be large; an effect the other way counts as inactive or inconclusive.

Cc1nc2c(s1)C[C@]1(C)CCC([C@H](C)C(=O)N3CCOCC3)[C@H](O)[C@H]1[C@@H]2C (stereo partly drawn)	none
CCC(C(=O)NCc1nnc2c(-c3nc(C4CC4)no3)cccn12)c1ccccc1 (stereo not drawn)	KDM5B inhibitor 32µM
CC(C)NC(=O)c1cc(-c2ccc(F)cc2)nc2c1cnn2C	none (no result: SNCA viab count, KDM5B inhibitor, SNCA expr inhib)
c1cn2cc(-c3ccc4cn[nH]c4c3)nc(Nc3ccc(N4CCOCC4)cc3)c2n1	none (no result: KDM5B inhibitor, SNCA expr inhib)
COc1ccc(NC(=O)c2cc3n(n2)CC(c2ccc4c(c2)OCO4)OC3)cc1OC (stereo not drawn)	none
COc1ccc2cc(CN3CCCC(C#N)C3)c(-c3cccs3)nc2c1 (stereo not drawn)	KDM5B inhibitor 32µM
CCCc1noc(-c2nc(-c3ccc(OC)c(OC)c3)no2)n1	none
CN1C[C@@H](NC(=O)c2ccc(C(C)(C)C)cc2)C[C@H]1c1nc(-c2ccc3c(c2)OCO3)no1	SNCA viab count inconclusive, KDM5B inhibitor 35µM
Cc1cccc2c(C(=O)N3CCN(Cc4ccccc4)CC3)cc(-c3cccnc3)nc12	none (no result: SNCA viab count, IP6K1 inh, SNCA expr inhib)
Cc1c(-c2ccc(F)cc2)[nH]c2ccc(CNCc3cnn(C)c3)cc12	KDM5B inhibitor 32µM
O=C(NCc1ccc(-n2cccn2)cc1)c1cc(F)ccc1Br	none (no result: SNCA viab count, IP6K1 inh, SNCA expr inhib)
O=C(c1ccc(C(F)(F)F)cc1)N1CCC2(CC1)C(=NC1CCCCC1)NC(=O)N2c1cccnc1	none
CCn1nc(C(=O)Nc2ccnn2C2CCN(C)CC2)c2ccccc2c1=O	none (no result: SNCA viab count, IP6K1 inh, SNCA expr inhib)
NCCOCCOCCNC(=O)Cc1ccc(Nc2nc(NCc3ccc(F)cc3)nc(NCC3CCCCC3)n2)cc1	none (no result: KDM5B inhibitor, SNCA expr inhib)
CC(C)NC(=O)c1cc(-c2ccc(Cl)nc2)nc2c1cnn2C	KDM5B inhibitor 56µM
NC(=O)CN1CCC(NC(=O)c2ccc(Oc3ccccc3)cc2)CC1	none (no result: SNCA viab count, IP6K1 inh, SNCA expr inhib)
CC(O)CCn1ccc2[nH]c(=O)c(C#N)cc2c1=O (stereo not drawn)	none
CN1c2cccnc2CN(CC2CCCCC2)CC[C@H]1CO	KDM5B inhibitor 28µM
Cc1ccc(C)c(C(O)Cn2ccn3nc(-c4cccc(Br)c4)cc3c2=O)c1 (stereo not drawn)	KDM5B inhibitor 32µM
COc1ccc(C(=O)N[C@@H]2CN(c3ncccn3)C[C@H]2CN(C)C)cc1F	KDM5B inhibitor 25µM
COc1ccc(-c2ccc3nnc(CNC(=O)COc4cccc(C)c4)n3n2)cc1	KDM5B inhibitor 25µM
O=C(c1cc(-c2ccc(O)cc2)n[nH]1)N1CCCC(CCc2ccc(F)cc2)C1 (stereo not drawn)	SNCA expr inhib inconclusive
CCOC(=O)Cc1nnc(SC(C)C(=O)Nc2cc(Cl)ccc2C)n1C (stereo not drawn)	none (no result: SNCA viab count, IP6K1 inh, SNCA expr inhib)
Cc1nc2ncccn2c1C(=O)N1C[C@H]2C(=O)NC[C@@]2(C(=O)O)C1	KDM5B inhibitor 28µM
COc1ccc(C(=O)N[C@H]2C[C@H]3C(=O)Nc4ccccc4C(=O)N3C2)cc1	SNCA viab count inconclusive
COCCNC(=O)Cc1c[nH]c2ncc(-c3ccccc3C)cc12	KDM5B inhibitor inconclusive
O=C(O)C1(Oc2ccc3ncccc3c2)CCN(Cc2ccncc2)CC1	KDM5B inhibitor 16µM
O=C(NCCNC(=O)c1ccc(Cl)nc1)c1ccc(-c2cccc(C(F)(F)F)c2)cc1	none (no result: SNCA viab count, KDM5B inhibitor, SNCA expr inhib)
CCOc1cccc(-c2noc(-c3nnn4c3COC(c3cccc(OC)c3)C4)n2)c1 (stereo not drawn)	KDM5B inhibitor 25µM
CCOc1ccc(C2Cn3nnc(-c4nc(-c5ccccc5OC)no4)c3CO2)cc1 (stereo not drawn)	KDM5B inhibitor inconclusive
O=C(NCCc1ccc(Cl)cc1)c1ccc2nnc(-c3ccc(Cl)cc3Cl)n2c1	none (no result: KDM5B inhibitor)
CC1(C(=O)N2CCN(c3ccccn3)CC2)CCc2cnc(NCc3ccccc3)nc21 (stereo not drawn)	KDM5B inhibitor inconclusive, SNCA expr inhib inconclusive
COc1cccc(CN2CCC[C@@H](O)[C@H](NC(=O)c3ccc(OCc4ccccc4)cc3)C2)c1	SNCA expr inhib inconclusive
CNC(=O)c1cc(-c2cnc(OC)nc2)cc2c1OCCN2Cc1cccnc1	none
COc1ccc(-c2nnc3ccc(NC(C)C)nn23)nc1	KDM5B inhibitor inconclusive
O=C(Nc1ccc(Cl)cc1)c1ccc2c(c1)n(Cc1ccccc1)c(=O)c1ccnn12	KDM5B inhibitor 20µM
COc1ccc(C(=O)N[C@H]2C[C@H]3C(=O)Nc4ccc(-c5cccs5)cc4C(=O)N3C2)cc1	SNCA viab count inconclusive, KDM5B inhibitor 35.5µM
CSCCNC(=O)c1cc(Br)cn2ccnc12	KDM5B inhibitor 35µM
Cc1ccccc1C(=O)N1CCC2(CC1)CN(c1ncccn1)CC2CO (stereo not drawn)	KDM5B inhibitor 32µM
COc1ccccc1-c1cc2c(ccn2C)c(C(=O)NCc2cccnc2)n1	none
CCN(Cc1ccccc1)C(=O)c1nn(-c2ccccc2)c(=O)c2ccccc12	none (no result: SNCA viab count, IP6K1 inh, SNCA expr inhib)
Cc1nn2c(c1-c1ccccc1OCc1ccccc1)N(Cc1cccnc1)CCC2	none
Cc1ccc(C(=O)N2CCC(N3CCCCCC3=O)CC2)cc1	KDM5B inhibitor 35.5µM
Cc1ccc(-c2ccc(N)nc2)c2cccnc12	KDM5B inhibitor 25µM
CCOc1ccccc1C(=O)N1CCC2(CC1)CN(c1ccncn1)CC2CO (stereo not drawn)	none
C[S+](=O)([O-])N1CC2(CCCCN2Cc2ccccn2)Cc2ccccc21 (stereo not drawn)	KDM5B inhibitor inconclusive
CS(=O)(=O)N(Cc1ccccc1)c1ccc(C(=O)Nc2cccc(Cl)c2)cc1	SNCA viab count 6.31µM, KDM5B inhibitor inconclusive
Cc1cc(-c2nccc3c(=O)cc(N(C)C)oc23)ccn1	KDM5B inhibitor 32µM
COCc1ccc2c(c1)c(OC(C)(C)C(=O)NCC[S+](C)(=O)[O-])nn2Cc1cccnc1	none
C#CCN(C)C(=O)[C@@H](C)C1CC[C@@]2(C)Cc3sc(NCCCC)nc3[C@@H](C)[C@@H]2[C@H]1O (stereo partly drawn)	KDM5B inhibitor inconclusive
Cn1c2c(c3ccccc31)CN(C(=O)Nc1ccc(Cl)cc1Cl)CC2	KDM5B inhibitor 22µM
CSCc1noc(CNC(=O)c2ccc(-c3ccccc3Cl)o2)n1	KDM5B inhibitor 32µM
CCn1cc(CN2CCN(C(=O)CCc3ccccc3)CC2)ccc1=O	KDM5B inhibitor 7.1µM
COCCN1Cc2ccc(NCC(C)C)nc2C(C)(C(=O)NCc2cccnc2)C1 (stereo not drawn)	KDM5B inhibitor 31.6µM
COc1ccccc1-c1cc2c(ccn2C)c(C(=O)NCc2cnccn2)n1	KDM5B inhibitor 32µM
CC1(C(=O)N2CCC(c3ccccc3)CC2)CCc2cnc(N3CCOCC3)nc21 (stereo not drawn)	KDM5B inhibitor 32µM, SNCA expr inhib inconclusive
O=C(c1ccc(F)cc1)[C@@H]1[C@H]2C(=O)[C@@H]3OC[C@@H](O3)[C@@H]12	none (no result: SNCA viab count, IP6K1 inh, SNCA expr inhib)
Cc1ccc(C(=O)NCc2nnc3cc(-c4nc(C(C)C)no4)ccn23)cc1F	KDM5B inhibitor 7.1µM
Cc1cn2nc(C(=O)NCCC3=CCCCC3)cc2c(N2CCCC2)n1	KDM5B inhibitor 10µM
CCC(C)NC(=O)C(NC(=O)c1ccc(C)cc1)C1CCN(C(=O)c2cccc(F)c2)CC1 (stereo not drawn)	none
CCn1nccc1C(=O)N1CCC2(CC1)CCC(O)(CN(C)C)CC2	KDM5B inhibitor 20µM
O=C(N[C@H]1CO[C@H]2[C@@H]1OC[C@@H]2Nc1nccc(-c2ccco2)n1)c1ccco1	KDM5B inhibitor 40µM
